# Measurements taken from the supplement of paper PMC9694430.
# Tests used:
# Assay in all cases: thermal shift delta Tm vs DMSO control; higher = stronger stabilization (binding)
# Conditions in all cases: 12.5 µM; protein concentration 2 µM
# [1] = tested on: LOC_OS02G45750-cb003
# Outline: (§1)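 Rice kinase domain constructs, made in E. coli and purified, were placed in 96-well plates at 2 μM in 19.5 μl of 100 mM potassium phosphate pH 7.5, 150 mM NaCl, 10% glycerol and 5 × SYPRO Orange, with compound in DMSO. A temperature ramp from 25°C to 95°C at 0.05°C/s was used for differential scanning fluorimetry. The melting temperature shift is a triplicate mean compared with DMSO-only protein, derived from Boltzmann fits.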
# [2] = tested on: LOC_OS02G54510-cb004
# Outline: as §1
# [3] = tested on: LOC_OS03G04050-cb001
# Outline: as §1
# [4] = tested on: LOC_OS03G12390-cb001
# Outline: as §1
# [5] = tested on: LOC_OS03G27990-cb004
# Outline: as §1
# [6] = tested on: LOC_OS03G50450-cb001
# Outline: as §1
# [7] = tested on: LOC_OS03G50810-cb003
# Outline: as §1
# [8] = tested on: LOC_OS04G35114-cb001
# Outline: as §1
# [9] = tested on: T1, LOC_OS04G38480-cb003
# T1 sequence (whole entry): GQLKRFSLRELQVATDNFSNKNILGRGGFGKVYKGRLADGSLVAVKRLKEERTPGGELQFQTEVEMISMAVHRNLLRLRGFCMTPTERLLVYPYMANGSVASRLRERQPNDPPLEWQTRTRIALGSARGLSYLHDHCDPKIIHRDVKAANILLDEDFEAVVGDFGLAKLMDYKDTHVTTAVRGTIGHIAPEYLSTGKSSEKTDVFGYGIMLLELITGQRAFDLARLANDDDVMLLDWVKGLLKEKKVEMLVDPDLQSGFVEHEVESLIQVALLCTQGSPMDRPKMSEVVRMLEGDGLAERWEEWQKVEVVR
# Outline: as §1
# [10] = tested on: T2, LOC_OS04G41100-cb001
# T2 sequence (whole entry): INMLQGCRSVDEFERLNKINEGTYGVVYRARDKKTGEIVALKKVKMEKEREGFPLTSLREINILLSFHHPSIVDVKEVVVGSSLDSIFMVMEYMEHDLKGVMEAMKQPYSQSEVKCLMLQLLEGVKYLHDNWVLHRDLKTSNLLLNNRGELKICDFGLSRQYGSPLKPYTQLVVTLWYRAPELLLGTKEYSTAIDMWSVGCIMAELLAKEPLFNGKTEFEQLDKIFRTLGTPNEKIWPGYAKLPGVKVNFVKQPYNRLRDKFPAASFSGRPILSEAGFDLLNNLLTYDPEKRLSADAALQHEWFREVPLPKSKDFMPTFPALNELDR
# Outline: as §1
# 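Note: purified Escherichia coli-expressed rice kinase domain construct.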
SMILES,thermal shift delta Tm [1] [°C],thermal shift delta Tm [2] [°C],thermal shift delta Tm [3] [°C],thermal shift delta Tm [4] [°C],thermal shift delta Tm [5] [°C],thermal shift delta Tm [6] [°C],thermal shift delta Tm [7] [°C],thermal shift delta Tm [8] [°C],thermal shift delta Tm [9] [°C],thermal shift delta Tm [10] [°C]
Cn1cc(/C=C2\C(=O)Nc3cccnc32)c2ccccc21,11.3,0.63,0.83,3.11,1.64,4,3.46,6.79,3.05,0.74
N#C/C(=C\c1ccc(O)c(O)c1)C(=O)NCc1ccccc1 [AG-490 (Tyrphostin B42)],0.05,0.41,0.78,0.12,0.27,-0.29,0.09,-0.45,0.47,0.43
COc1nccnc1NS(=O)(=O)c1ccc(NC(=O)/C=C/c2ccc([N+](=O)[O-])s2)cc1 [Necrosulfonamide],-0.78,0.22,0.43,-0.66,1.32,-0.09,0.29,1.14,0.24,-0.12
CCNC(=O)Nc1ccc(-c2nc(N3CCOC[C@@H]3C)c3c(n2)C(C)(C)S(=O)(=O)C3)cc1,0.42,0.08,0.36,0.06,0.16,0.41,0.16,0.29,1.39,0.2
COc1cc2ncc(-c3ccccc3)nc2cc1OC [Tyrphostin AG 1296],4.58,-0.11,0.13,0.49,0.74,0.48,1.56,3.93,0.73,0.13
Cc1cc(F)c(Nc2ncnc3cc(OCc4ccccc4)ccc23)cc1O,0.78,0.36,0.9,0.2,0.83,1.28,0.71,1.12,1.35,-0.11
O=C(c1ccc(Nc2nccc(-c3cc4ccccc4s3)n2)cc1)N1CCC(N2CCCC2)CC1 [IKK-16 (IKK Inhibitor VII)],6.42,1.74,0.22,2.55,4.05,1.23,5.04,5.32,3.88,4.91
CCn1c(-c2nonc2N)nc2cnc(Oc3cccc(NC(=O)c4ccc(OCCN5CCOCC5)cc4)c3)cc21,-0.36,0.27,0.38,0.99,0.4,-0.03,0.42,0.1,2.03,0.94
Cc1ncc(CCCN(C)C)cc1Nc1ncc2c(n1)-c1ccc(C(F)(F)F)cc1NC(=S)C2,1.25,0.09,0.4,3.03,0.91,0.13,0.62,0.02,0.51,0.47
O=S(=O)(c1cccc2c(I)cccc12)N1CCCNCC1,0.53,-0.05,0.42,0.16,0.1,0.19,0.19,0.11,2.17,0.44
S=C(NCc1ccc2c(c1)OCO2)N1CCN(c2ncnc3c2oc2ccccc23)CC1 [Amuvatinib (MP-470)],0.86,-2.11,0.55,0.66,0.56,0.69,0.68,-0.04,0.39,0.47
O=C(NOCC1CC1)c1ccc(F)c(F)c1Nc1ccc(I)cc1Cl,0.27,-0.05,1.06,0.75,0.28,0.46,0.83,0.12,1.28,0.9
c1cncc(CN2CCC(n3ncc4c(N5CCOCC5)nc(-c5ccc6[nH]ccc6c5)nc43)CC2)c1,0.03,-0.13,0.22,-0.05,0.01,0.14,0.65,0.3,0.67,0.58
CC[C@@H](N)CNc1ccnc(-c2cc(-c3cnn(C)c3)ccc2O)n1,2.91,-0.17,0.27,0.67,0.75,0.74,1.49,6.46,1.41,2.6
CC(C)(C)Cn1c(N)nc2ccc(-c3[nH]c(C(C)(C)C)nc3-c3ccc(F)cc3)nc21,0.45,0.25,0.52,-0.25,0.28,0.23,0.13,0.02,0.12,0.22
CC(C)NC(=O)COc1cccc(-c2nc(Nc3ccc4[nH]ncc4c3)c3ccccc3n2)c1,1.3,0.55,0.76,-0.25,0.71,0.77,0.84,1.5,1.83,0.68
CCCCOc1c(C(=O)c2c(F)cc(C)cc2F)c[nH]c2nncc1-2,0.73,0.14,0.23,2.18,0.03,-0.21,0.46,0.65,0.81,0.49
CC#CC(=O)Nc1ccc2ncnc(Nc3cccc(Br)c3)c2c1,-0.66,0.79,0.48,0.54,0.39,-0.04,1.24,3.68,1.41,0.03
Cn1ncc(Cl)c1-c1cc(C(=O)N[C@H](CN)Cc2cccc(F)c2)sc1Cl,0.37,-0.08,0.33,0,0.16,0.15,-0.04,0.42,0.52,0.2
CC(C)NC(=O)C1CCC(n2c(NC(=O)c3ccc(F)cc3)nc3ccc(CN4CCC(C(C)(C)O)CC4)cc32)CC1 (stereo not given) [Belizatinib (TSR-011)],1.72,1.61,0.67,6.22,1.09,0.85,3.76,6.28,1.98,0.49
